In PubChem BioAssay (NCATS):
Inconclusive results are not listed. The source made the active and inactive calls. The call rests on the fitted dose curve; in most records, active means well fitted inhibition curve with a large enough effect; inconclusive means small, poorly fitted or top-dose-only effect; inactive means flat fitted curve, though single readings scatter.

Key:
Assay in all cases: Cytotoxic Profiling of Annotated Libraries Using Quantitative High-Throughput Screening (AID 1296008); further: nearly all actives have a fitted effect of over 60% in size
Details in all cases: Five cell lines viability, CellTiter-Glo ATP luminescence, 48-72 h; max response: hits give low values
CRL-7250 = normal cell line; test system: CRL-7250
Outline: (§1)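 Cytotoxicity was measured as CellTiter-Glo ATP luminescence, read after 10 min at room temperature. Compound treatment of the cells lasted 48 or 72 hr at 37 degrees Celsius in a qHTS format.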

HaCat = test system: HaCat
Outline: as §1

KB-3-1 = test system: KB-3-1
Outline: as §1

NIH3T3 = test system: NIH3T3
Outline: as §1
On the % scale 0 is the no-effect control and ±100 the full control effect; potency means the concentration at half of the fitted maximal effect.

CC(=O)O[C@@H]1C[C@]2(C)[C@@]3(CCC4[C@@]5(C)CC[C@H](O[C@@H]6O[C@H](C(=O)O)[C@@H](O)[C@H](OC7OC(CO)C(O)C(O)[C@H]7O[C@@H]7O[C@@H](C)[C@H](O)[C@@H](O)[C@H]7O[C@@H]7OC[C@](O)(CO)[C@H]7O)[C@H]6OC6OC(CO)C(O)C(O)C6O)C(C)(C)C5CC[C@]42C)OC[C@@]12CCC(C)(C)CC23 (stereo partly specified)
inactive: max response (CRL-7250) -2.03% | max response (HaCat) 0.508% | max response (KB-3-1) -5.11% | max response (NIH3T3) 0.621%

O=C(Nc1ccccc1C(=O)NC1CCCCNC1=O)c1cc2ccccc2s1 (stereo unspecified)
inactive: outcome (CRL-7250) | max response (HaCat) 4.7% | max response (KB-3-1) -2.87% | max response (NIH3T3) 4.3%

Cc1[nH]c2ccccc2c1CCNCc1ccc(/C=C/C(=O)NO)cc1
active: Potency (CRL-7250) 517 nM | Potency (HaCat) 184 nM | Potency (KB-3-1) 82 nM | Potency (NIH3T3) 366 nM

Fc1ccc(-c2nc(-c3ccccc3F)[nH]c2-c2ccncc2)cc1
inactive: max response (CRL-7250) 3.37% | max response (HaCat) 4.02% | outcome (KB-3-1) | max response (NIH3T3) 4.47%

C=C(C(=O)O)[C@@H]1CC=C(CCC(C)=O)[C@@H](C)CC1
inactive: max response (CRL-7250) -0.888% | max response (HaCat) -4.33% | max response (KB-3-1) -14.7% | max response (NIH3T3) -3.55%

Cc1ccc(S(=O)(=O)NCc2ccc(C(=O)NCCN(Cc3ccccc3)C(C)C)cc2)cc1
inactive: max response (CRL-7250) -10.1% | max response (HaCat) -19.3% | max response (KB-3-1) -24.2% | max response (NIH3T3) -5.87%

COc1cc(-c2nc(N[C@H](CO)Cc3ccccc3)ccc2C(=O)NCCOc2ccccc2)cc(OC)c1OC
inactive: max response (CRL-7250) 4.02% | max response (HaCat) -1.78% | max response (KB-3-1) 7.13% | max response (NIH3T3) -3.25%

COC(=O)CC[C@@H](C)C1CCC2C3CCC4C[C@H](OC(C)=O)CCC4(C)C3C[C@H](O)C21C (stereo partly specified)
inactive: max response (CRL-7250) -0.684% | max response (HaCat) -5.91% | max response (KB-3-1) 9.49% | outcome (NIH3T3)

O=C(O)c1cccc(-c2ccc(-c3cn(C(=O)N4CCCCC4Cc4ccccc4)nn3)cc2)c1 (stereo unspecified)
inactive: max response (CRL-7250) 0.106% | max response (HaCat) -16.1% | max response (KB-3-1) 9.26% | max response (NIH3T3) -1.06%

O=C(NCCO)c1cccc(-c2cc(Nc3ccc(OC(F)(F)F)cc3)ncn2)c1
inactive: max response (CRL-7250) 0.504% | max response (HaCat) -14.2% | max response (KB-3-1) -22.2% | max response (NIH3T3) -22.6%

CN(C)C(=O)Nc1cccc(-c2ccc(N(C)C)cc2)c1
inactive: max response (CRL-7250) -5.4% | max response (HaCat) -0.332% | max response (KB-3-1) -4.8% | max response (NIH3T3) 3%

C=C(COC(=O)C(O)C(O)CN)C12OC1C1(C)C(=CC2=O)C(O)C(O)CC1C (stereo unspecified)
inactive: max response (CRL-7250) -7.2% | max response (HaCat) 0.561% | outcome (KB-3-1) | outcome (NIH3T3)

N#Cc1cccc(C(=O)Nc2cc(-c3ccccc3)nn2-c2ccccc2)c1
inactive: max response (CRL-7250) 1.2% | max response (HaCat) 1.42% | max response (KB-3-1) -17% | max response (NIH3T3) -3.88%

COc1ccccc1-c1ccc(-c2cn(C(=O)N3CCCCC3Cc3ccccc3)nn2)cc1 (stereo unspecified)
inactive: outcome (CRL-7250) | max response (HaCat) -29.9% | max response (KB-3-1) 1.87% | outcome (NIH3T3)

O=C(N[C@H](Cc1cscn1)C(=O)N[C@@H](CC1CCCCC1)[C@@H](O)[C@@H](O)C1CC1)c1nc2ccccc2[nH]1
inactive: max response (CRL-7250) 0.844% | max response (HaCat) -14.3% | max response (KB-3-1) -12.2% | max response (NIH3T3) -17.1%

CCn1nc(C2CCN(C(=O)CCO)CC2)nc1-c1cnc(N)c(-c2nnc(C(C)(C)C)o2)n1
active: Potency (HaCat) 3660 nM | Potency (NIH3T3) 8200 nM
inactive: max response (CRL-7250) -9.09% | max response (KB-3-1) 9.1%

CCC/C=C\C=C/CCc1cc(O)c([C@@H]2O[C@H](CO)[C@@H](O)[C@H](O)[C@H]2O)c(O)c1C(=O)OC
inactive: max response (CRL-7250) -29.4% | max response (HaCat) -26.9% | max response (KB-3-1) -7.75% | max response (NIH3T3) -3.37%

CC/C(C)=C/C(=O)OC1C(OC2(C)CCC3C(C4C(C)CCC42)C3(C)C)OC(C)C(O)C1O (stereo unspecified)
inactive: max response (CRL-7250) -1.32% | max response (HaCat) -0.133% | outcome (KB-3-1) | max response (NIH3T3) -0.0823%

CN1CCc2cc3c(cc2C(=O)Cc2cc4c(cc2C1)OCO4)OCO3
inactive: outcome (CRL-7250) | max response (HaCat) -8.11% | outcome (KB-3-1) | outcome (NIH3T3)

O=C(Nc1ccccc1Cl)c1cnc2ccc(C3CCNCC3)cn12
active: Potency (CRL-7250) 1030 nM | Potency (HaCat) 1640 nM | Potency (NIH3T3) 1460 nM
inactive: max response (KB-3-1) 2.96%

C[C@@H]1O[C@@H](O[C@H]2[C@H](O[C@H]3CC[C@@]4(C)C(CC[C@]5(C)C4C=C[C@]46OC[C@@]7(CCC(C)(C)C[C@H]74)[C@@H](O[C@@H]4O[C@@H](C)[C@H](O)[C@@H](O)[C@H]4O)C[C@]65C)[C@]3(C)CO)O[C@H](CO)[C@@H](O)[C@@H]2O[C@@H]2O[C@H](CO)[C@@H](O)[C@H](O)[C@H]2O)[C@H](O)[C@H](O)[C@H]1O (stereo partly specified)
inactive: max response (CRL-7250) -7.16% | max response (HaCat) -9.32% | max response (KB-3-1) -1.23% | max response (NIH3T3) -25.1%

O=C(NCCN1CCN(c2cccc3c2OCCO3)CC1)c1ccc(F)cc1
inactive: max response (CRL-7250) 2.38% | max response (HaCat) -12.9% | max response (KB-3-1) -10.3% | max response (NIH3T3) 2.39%

COc1c(C(C)C)c(O)c(O)c2c1C(OC)[C@H]1OC(=O)[C@@]23CCCC(C)(C)[C@H]13 (stereo partly specified)
inactive: outcome (CRL-7250) | max response (HaCat) -9.13% | outcome (KB-3-1) | max response (NIH3T3) -6.75%

C/C(=C\Cc1c(O)c(Cl)c(C)c(C=O)c1O)CC/C=C(\C)[C@H]1CC(=O)C(C)(C)O1
inactive: max response (CRL-7250) -27.3% | max response (HaCat) -8.07% | max response (KB-3-1) -27.9% | max response (NIH3T3) -17.5%

O=C(NCCCc1ccccc1)C1CCC(CNS(=O)(=O)c2cccc3nsnc23)CC1 (stereo unspecified)
inactive: max response (CRL-7250) -1.65% | max response (HaCat) -4.58% | max response (KB-3-1) -11.8% | max response (NIH3T3) -18.1%

CC(C)(CNC(=O)c1cccc(-c2noc(C(F)(F)F)n2)c1)c1coc(-c2ccccc2)n1
inactive: max response (CRL-7250) 1.16% | max response (HaCat) -1.63% | max response (KB-3-1) -6.73% | max response (NIH3T3) 4.1%

O=S(=O)(NCc1ccccn1)c1ccc(Br)c2ccccc12
inactive: max response (CRL-7250) -0.212% | max response (HaCat) 1.53% | max response (KB-3-1) 0.961% | max response (NIH3T3) -0.344%

COc1ccc(NC(=O)C2C[C@H](C)CC[C@H]2C(C)C)cc1 (stereo partly specified)
inactive: outcome (CRL-7250) | max response (HaCat) -2.17% | outcome (KB-3-1) | max response (NIH3T3) -6.73%

CCCC(CCC)C(=O)NCc1ccc2c(cnn2-c2ccccc2OC)c1
inactive: max response (CRL-7250) -29.2% | max response (HaCat) 3.89% | max response (KB-3-1) -13.4% | max response (NIH3T3) 0.011%

COc1ccc(CN2CCN(CCCSc3cc(C(C)(C)C)c(O)c(C(C)(C)C)c3)CC2)c(OC)c1OC
inactive: outcome (CRL-7250) | max response (HaCat) -2% | outcome (KB-3-1) | max response (NIH3T3) 4.43%

CCC(C)c1ccc(NC(=O)Cn2cnc3c2c(=O)n(C)c(=O)n3C)cc1 (stereo unspecified)
inactive: max response (CRL-7250) -7.14% | max response (HaCat) -17.7% | max response (KB-3-1) -2.48% | max response (NIH3T3) -2.04%

Cn1ncnc1[C@@H]1c2n[nH]c(=O)c3cc(F)cc(c23)N[C@H]1c1ccc(F)cc1
inactive: max response (CRL-7250) -10.4% | max response (HaCat) -18% | outcome (KB-3-1) | max response (NIH3T3) -15%

CO[C@@H]1[C@H](O)CCC2(CO2)[C@H]1[C@@]1(C)O[C@@H]1CC=C(C)C (stereo partly specified)
inactive: max response (CRL-7250) -6.79% | max response (HaCat) -1.46% | outcome (KB-3-1) | max response (NIH3T3) -13.7%

COC1CC(=O)C23C(=O)NC(CC(C)C)C2C(C)C(C)=CC3/C=C(\C)CCCC1O (stereo unspecified)
inactive: max response (CRL-7250) -6.23% | max response (HaCat) 3.61% | max response (KB-3-1) 1.14% | max response (NIH3T3) -14.9%

COc1cc(NC(=O)c2cc(C3CC3)on2)c(OC)cc1Cl
inactive: max response (CRL-7250) -0.243% | max response (HaCat) -5.44% | max response (KB-3-1) 7.13% | max response (NIH3T3) -5.84%

COCC(c1ccc(C(F)(F)F)cc1)N1CCN(C2(C)CCN(C(=O)c3c(C)ncnc3C)CC2)CC1C (stereo unspecified)
inactive: max response (CRL-7250) 4.87% | max response (HaCat) -10.9% | max response (KB-3-1) 8.07% | outcome (NIH3T3)

C[C@H]1CO[C@@H]2Cn3cc(C(=O)NCc4ccc(F)cc4F)c(=O)c(O)c3C(=O)N12
inactive: max response (CRL-7250) -9.56% | max response (HaCat) 1.95% | max response (KB-3-1) -18.7% | max response (NIH3T3) 2.62%

COc1c(C)cc(NC(=O)c2nn(Cc3ccc(F)cc3)c3c2CN(C(=O)c2ccc[nH]2)C[C@]3(C)C(N)=O)cc1C
inactive: max response (CRL-7250) -1.93% | max response (HaCat) -0.617% | outcome (KB-3-1) | max response (NIH3T3) -14%

COc1cc2c(c(OC)c1CC=C(C)C)C[C@H](c1ccc(O)c(CC=C(C)C)c1O)CO2
inactive: max response (CRL-7250) 2.21% | max response (HaCat) -6.86% | max response (KB-3-1) -4.62% | max response (NIH3T3) -5.48%

CC(C)n1c(=O)c(C(=O)NC2CC3CCC(C2)N3C[C@@H](O)CN(C)S(C)(=O)=O)cc2ccccc21 (stereo partly specified)
inactive: max response (CRL-7250) -15.6% | max response (HaCat) -16.2% | max response (KB-3-1) -11.4% | max response (NIH3T3) -22.5%

COc1ccc(N2CCN(C(=O)c3cc4c(s3)-c3ccccc3S(=O)(=O)C4)CC2)cc1
inactive: max response (CRL-7250) 4.26% | max response (HaCat) 2.45% | max response (KB-3-1) -19.5% | max response (NIH3T3) -22%

CCOC(=O)C1=Cc2ccc(C(F)(F)C(F)(F)F)cc2N=C(N)C1
inactive: max response (CRL-7250) -15.9% | max response (HaCat) -0.757% | max response (KB-3-1) -20.4% | max response (NIH3T3) -6.78%

CC(=O)OC/C(=C/C(=O)O)CC[C@@H]1C(C=O)=CC[C@@H]2C(C)(C)CCC[C@@]12C
inactive: max response (CRL-7250) 4.87% | max response (HaCat) 3.05% | max response (KB-3-1) 3.67% | max response (NIH3T3) 3.58%

CC1=CC2/C=C(\C)CCC(O)C(=O)C(O)CC(=O)C23C(=O)NC(CC(C)C)C3C1C (stereo unspecified)
inactive: outcome (CRL-7250) | max response (HaCat) -78.4% | max response (KB-3-1) 2.51% | max response (NIH3T3) -27%
